Assay outcomes: PubChem BioAssay, Broad Institute
Hits are enriched below; roughly 2.7% of the tested compounds scored in any of these assays.
MITF act – increases MITF-driven TRPM1 promoter luciferase signal. 300,000 tested, 0.75% active. SK-MEL-5 TRPM1-promoter luciferase, 24 h; % of positive control, neutral wells = 0. activation, % at 12.5 µM. AID 588334;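 active = mean activation of at least 80% with every replicate also reaching 80%; inconclusive = mean reaches 80% but some replicate falls short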;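 also: 0% = neutral control wells and 100% = parthenolide positive control wells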
HIV Env fusion – HIV envelope-mediated fusion inhibition. HeLa-JRFL Env/CEM21 cell fusion, luciferase. inhibition, % at 12.3 µM. 360,000 tested, 1.1% active. AID 651610;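 active = mean replicate inhibition score of at least 50 and every replicate individually at or above 50; inconclusive = only one of the two criteria met; inactive = mean below 50 and not all replicates reaching 50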;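 also: 0% = plate neutral controls and 100% = maraviroc near 300 nM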
Wnt bcat act – activates Wnt/beta-catenin signaling in a reporter cell assay. activator, plate reader. activation, % at 9.35 µM. 300,000 tested, 1.2% active; in the data active = activation above about 30%, passing the limit was not always enough; inconclusive = no clear call, values can overlap the other calls;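 also: 0% = neutral control wells and 100% = positive control wells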
INS-1E GSIS act – GLuc luminescence reporter in INS-1E cells, primary screen for activators of glucose-dependent secretion of insulin; INS-1E GLuc reporter insulin secretion, 2-3 h; activation, % at 16.6 µM; 370,000 tested, 0.61% active; AID 743287;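 active = lowest replicate activation of at least 40%, so every replicate reaches that level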;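 also: 0% = median of neutral control wells and 100% = median of IBMX positive control wells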
CFTR F508del cor – CFTR F508del correction in bronchial cells; CFBE cells, YFP halide quenching; stimulated with forskolin plus potentiator P3; % fluorescence drop versus neutral controls; activity (quench increase), % at 7.58 µM; 350,000 tested, 0.36% active; AID 720511;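 active = mean added fluorescence quench of at least 8% versus neutral control, with both replicates also reaching 8%; inconclusive = only one of the mean or replicate conditions met; inactive = mean below 8% and not both replicates reaching 8%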;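 also: cells transiently co-express mutant CFTR-F508del with the halide-sensitive YFP; corrector assay measuring rescue of mutant channel to the surface after 24 h compound exposure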
An asterisk follows results filed as active; ? = inconclusive; / = not tested or not shown; ! = repeats disagree; [ ] = dose if it differs, or a comment.

SMILES	MITF act	HIV Env fusion	Wnt bcat act	INS-1E GSIS act	CFTR F508del cor
COc1ccc(CCNC(=O)CSc2cccc3cccnc23)cc1OC	4	14	-1	41*	-1
COc1cccc(CN(C)C[C@H]2OCc3cn(nn3)CCCC(=O)N([C@@H](C)CO)C[C@H]2C)c1	/	1[16.7 µM]	/	5	1
O=C(O)CCn1nnc2ccccc21	1	3	47*	6	0
CO[C@@H]1CN(C)C(=O)c2ccc(NC(=O)Nc3cccc(F)c3)cc2OC[C@H](C)N(C(C)=O)C[C@@H]1C	/	-3[16.7 µM]	/	-24	0
COc1ccc(-c2cc(C(=O)Nc3cc(C)ccc3O)no2)cc1	41	-6	-6	4	6
COc1ccc(CCNS(=O)(=O)c2cccc(C)c2)cc1OC	3	7	/	90*	/
COc1ccc(-c2ccc(SCC(=O)NCc3ccco3)nn2)cc1OC	10	-31	/	62*	/
O=C1c2c(O)ccc(O)c2C(=O)c2c(NCCNCCO)ccc(NCCNCCO)c21	-85	58*	-24	0	8
CCOC(=O)N1CCC(NC(=O)c2cc3sccc3n2CC)CC1	-2	/	-2	20	0
Cc1cc2c(=Cc3ccc(N(C)C)cc3)c3ccccc3n2[n+]1C	-100	35	7	-66	-1
CC(C)=CCC[C@H](C)CC1Cc2[nH]c(=S)[nH]c(=O)c2C(c2ccc(F)cc2)O1 (stereo partly specified)	/	10	-1	-27	7
CCOc1ccc(CCNC(=O)c2cc3sccc3n2CC)cc1OCC	-11	65*	-5	/	/
CC(C)(C)c1ccc(NC(=O)Nc2ccc(OCC(=O)N3CCOCC3)cc2)cc1	90*	-71	11	-18	-3
COc1ccc(CCNC(=O)COC(=O)c2ccc(C)s2)cc1OC	15	/	0	42*	-1
C/C(=N\NC(=O)c1ccncc1)c1cccc(NC(=O)c2ccc(C(C)(C)C)cc2)c1	37	-383	35*	-21	-2
Cc1ccc(NC(=O)Nc2ccc3c(c2)C(=O)N(C)[C@H]2CC[C@H](CC(=O)O)O[C@@H]2CO3)cc1	/	-2[16.7 µM]	/	12	-3
CC(=O)c1ccc2oc3ccccc3c(=O)c2c1	80*	-43	11	3	-2
Cc1ccccc1-c1nc(-c2cccnc2)no1	/	-346	48*	/	/
CO[C@@H]1CN(C)C(=O)c2ccc(NC(C)=O)cc2OC[C@@H](C)N(Cc2cncnc2)C[C@@H]1C	/	57*[16.7 µM]	/	11	1
COC(=O)C1=C(C)N(Cc2cccc(C(F)(F)F)c2)C(=NCc2ccc(OC)cc2)NC1c1ccccc1 (stereo unspecified)	/	55*	-24	/	-1
C[C@@H]1CN([C@@H](C)CO)C(=O)c2cc(C#CCN(C)C)cnc2O[C@H]1CN(C)C(=O)NC1CCCC1	/	-10[16.7 µM]	/	6	1
CCCC(=O)N1CC2(C1)CN(Cc1ccncc1)[C@@H](CO)c1[nH]c3cc(OC)ccc3c12	/	/	/	14	/
Cc1noc(C)c1NC(=O)N(C)C[C@@H]1Oc2ncc(C#CC3CCCC3)cc2C(=O)N([C@H](C)CO)C[C@@H]1C	/	-13[16.7 µM]	/	-6	-1
Cc1ccc(-c2csc(N3C(=N)SCC3=O)n2)cc1	/	-53	50*	13	0
N#Cc1c(-c2ccccc2)cc(C2CC2)nc1N	-1	14	2	/	/
SMILES	MITF act	HIV Env fusion	Wnt bcat act	INS-1E GSIS act	CFTR F508del cor
CCNc1nc(NC(C)C)nc(NC(C)(C)C)n1	-18	15	0	31	2
CCOc1ccc(N(CC(=O)NCCSCc2ccc(Cl)cc2)S(C)(=O)=O)cc1	/	80*	-4	6	1
Cc1ccc(NC(=O)c2ccccc2-c2ccccc2C(=O)O)cc1C	17	16	0	45*	-1
CCCC#Cc1ccc([C@H]2[C@@H](CO)N3CCCCN(S(=O)(=O)c4ccccc4C)C[C@H]23)cc1	/	/	/	4	14*
C[C@@H]1CN([C@H](C)CO)C(=O)c2cccc(NC(=O)Nc3ccc(C(F)(F)F)cc3)c2O[C@H]1CN(C)S(C)(=O)=O	/	/	/	1	1
Cn1cc(S(=O)(=O)N2CCOCC2)cc1C(=O)Nc1cccc(Cl)c1	-6	98*	-2	-16	-1
O=S(=O)(N(Cc1ccccc1)[C@@H](CO)Cc1ccccc1)N(Cc1ccccc1)[C@@H](CO)Cc1ccccc1	-3	71*	-4	3	-2
CC(C)NC(=O)N(C)C[C@@H]1OCCCC[C@@H](C)Oc2ccc(NC(=O)NC3CCCCC3)cc2C(=O)N([C@H](C)CO)C[C@@H]1C	/	19[16.7 µM]	/	3	-2
Cc1cc2oc(=O)cc(-c3cc4ccccc4o3)c2cc1O	2	-9	0	17	0
CO[C@@H]1CN(C)C(=O)c2ccc(NS(=O)(=O)c3ccccc3Cl)cc2OC[C@H](C)NC[C@@H]1C	/	15[16.7 µM]	/	1	-1
Cc1ccc(-c2nc(C(=O)O)cs2)cc1	-3	6	-1	17	1
CC(=O)Nc1ccc(S(=O)(=O)N(Cc2ccccc2)C(C)C)cc1	-20	84*	-4	/	/
C[C@@H]1CN([C@H](C)CO)C(=O)c2cccc(NS(=O)(=O)c3ccc(Cl)cc3)c2O[C@H]1CN(C)CC1CCCCC1	/	88*[16.7 µM]	/	1	0
O=C([C@H]1[C@H](CO)[C@H]2Cn3c(ccc(-c4ccccc4F)c3=O)[C@@H]1N2C(=O)C1CC1)N1CCOCC1	/	/	/	1	-2
CCc1nnc(NC(=O)CSc2nnc(-c3ccccc3NC(=O)c3ccccc3)o2)s1	-2	-19	-12	52*	/
CCNC(=O)[C@H]1[C@H](CO)[C@H]2Cn3c(ccc(-c4ccc(F)cc4)c3=O)[C@H]2N1C	/	/	/	19	/
CC(C)C#Cc1ccc2c(c1)O[C@@H](CN(C)C)[C@@H](C)CN([C@H](C)CO)S2(=O)=O	/	-20[16.7 µM]	/	6	4
CN(c1cccc(NC(=O)COc2ccc(Cl)cc2Cl)c1)S(C)(=O)=O	/	-28	37*	/	/
CCN(CC)c1ccc(S(=O)(=O)N2CCCCC2)cc1NC(=O)CSCc1c(C)noc1C	-11	62*	-3	-24	0
Cc1ccc(S(=O)(=O)Nc2ccc3c(c2)C(=O)N([C@@H](C)CO)C[C@@H](C)[C@@H](CN(C)Cc2ccc(C(F)(F)F)cc2)OCCCC[C@H](C)O3)cc1	/	15[16.7 µM]	/	2	2
CCc1nc2oc3ccccc3c(=O)c2c(=O)n1CCOC	/	3	-7	/	/
Cc1cccc(OCC(=O)O/N=C(\N)c2ccccn2)c1	99*	/	12	1	-1
CO[C@@H]1CN(C)C(=O)c2cc(NC(=O)Nc3c(C)noc3C)ccc2OC[C@H](C)N(C)C[C@H]1C	/	-13[16.7 µM]	/	11	-3
C[C@@H]1CN([C@H](C)CO)C(=O)c2c(c3ccccc3n2C)-c2ccccc2CO[C@H]1CN(C)Cc1cccnc1	/	/	/	-10	/
O=C(NCC1CC1)[C@@H]1[C@@H](CO)[C@@H]2Cn3c(ccc(-c4cccc(F)c4)c3=O)[C@@H]2N1CC1CCOCC1	/	14[16.7 µM]	/	-9	/
